From PubChem BioAssay
The list is not random: actives were taken first. Their share in the collection is about 2.2%.
FUS suppressor: qHTS for Suppressors of FUS Proteinopathy: Primary screen using FUS-linked yeast assay | S. cerevisiae FUS-expressing, growth rescue, OD600, 24 h | Potency, µM (highest dose often 76.6 µM), hits mostly activators | 390,000 tested, 0.24% active | AID 1347120, 2019; also: nearly all actives have a fitted effect of over 55% in size
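Quantitative HTS measuring growth restoration of FUS-toxic yeast. Galactose-induced cells (OD 0.005) were exposed 24hr at 30C to compounds at several concentrations, then absorbance at 600 nm was recorded.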
Abeta rescue: qHTS for compounds that reverse cellular toxicity of Amyloid beta (A-beta) peptide in yeast: Primary Screen. 410,000 tested, 0.063% active. yeast expressing A-beta42, growth rescue, OD600, 48 h; response scale: 0% DMSO, 100% iron-clioquinol control. Potency, µM (titrated, usually from 46.1 µM), hits mostly activators; also: nearly all actives have a fitted effect of over 55% in size
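Yeast growth medium received pinned compounds, then yeast cells expressing toxic A-beta were added; plates incubated at 30 C for 48 hr. Growth read as absorbance at 600 nm, normalized to DMSO and equimolar FeCl3 plus clioquinol controls.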
Mito fusion act: qHTS Assay for Small Molecule Inhibitors of Mitochondrial Division or Activators of Mitochondrial Fusion; Potency, µM (series often up to 46.1 µM), usual class: activators; S. cerevisiae fusion-defective mutant growth rescue, CellTiterGlo 48 h; 320,000 tested, 0.23% active; also: nearly all actives have a fitted effect of over 45% in size
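Yeast fusion mutant, YPEG (non-fermentable carbon), compound, 48 h at 37C non-permissive; CellTiterGlo added, 10 min RT, luminescence read. Rescued growth = division inhibition.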
aSyn yeast inh: qHTS of alpha-syn Inhibitors | Yeast expressing alpha-synuclein, growth rescue, BacTiter-Glo, 24 h | Potency, µM (top dose mostly 46.1 µM), usual class: activators | 370,000 tested, 0.14% active | AID 652106, 2013; also: nearly all actives have a fitted effect of over 65% in size
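Screening used galactose-induced yeast with toxic alpha-synuclein levels, exposed to compound for 24 hr at 30 deg C. Cell growth, read with BacTiter-Glo luminescence, gave the measured signal.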
TDP-43 yeast inh: qHTS of TDP-43 Inhibitors | 410,000 tested, 1.8% active | AID 652104, 2013 | TDP-43 expressing yeast growth rescue, BacTiter-Glo, 24 h | Potency, µM (titrated, usually from 46.1 µM), hits mostly activators; also: nearly all actives have a fitted effect of over 50% in size
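Growth rescue of TDP-43-toxic yeast measured as ATP luminescence (BacTiter-Glo). Cells grown to mid-log in raffinose, induced in galactose at OD600=0.02, exposed to compound 24 hr at 30 deg C.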
Hits are given with their value; – = inactive; ? = inconclusive; · = no result shown; ! = a repeat was not active; [ ] = dose if it differs, or a comment. Calls follow the shape of the dose curve; as a rule, active = well fitted curve in the direction sought with a large enough effect; inconclusive = small, poorly fitted or top-dose-only effect, or another doubt; inactive = no such curve, though single readings can be large; an effect the other way counts as inactive or inconclusive.

SMILES	FUS suppressor	Abeta rescue	Mito fusion act	aSyn yeast inh	TDP-43 yeast inh
CN1C(=O)c2cc(NS(C)(=O)=O)ccc2OC[C@H]2O[C@@H](CC(=O)NCc3ccc(-c4ccccc4)cc3)CC[C@@H]21	–	·	·	·	·
CCOC(=O)c1c(C)n(C)c2ccc(OCC(O)CN3CCCCCC3)cc12 (stereo not drawn)	–	–	–	–	–
CC(NC(=O)C1CCN(c2nc3ccccc3nc2C(F)(F)F)CC1)c1ccccc1 (stereo not drawn)	–	–	·	·	–
COc1ccc(Nc2cc(C)nc(-n3nc(C)cc3C)n2)cc1Cl	–	–	·	·	?
CCCCCOc1ccc(C(=O)N(Cc2ccccc2)C2CCS(=O)(=O)C2)cc1 (stereo not drawn)	?	–	–	·	20µM
CC1CCCC(NC(=O)COC(=O)c2ccc(N(C)C)cc2)C1C (stereo not drawn)	–	–	–	·	10µM
O=C(Nc1cccs1)Nc1ccc(F)cc1F	–	–	–	–	14µM!
c1ccc(OCCNc2ccn3nc(-c4cccs4)cc3n2)cc1	–	–	·	–	14.1µM
CS(=O)(=O)N(Cc1nc(-c2ccc(F)cc2)no1)c1ccccc1Cl	–	–	–	–	22.4µM
COc1ccc(C(=O)Sc2ccc(Cl)cc2)cc1OC	–	–	–	–	–
CC(=O)c1ccc(OC(=O)CN2C(=O)c3ccccc3C2=O)cc1	–	–	–	–	–
COc1ccc(-c2csc(C(C)(O)c3ccc(OC)cc3)n2)cc1 (stereo not drawn)	–	?	·	6.31µM	–
Cc1ccc(-c2cnc(-c3ccncc3)o2)cc1	–	–	–	–	16µM
CC(=O)CSc1nc(N)c(C#N)c(-c2cccs2)c1C#N	–	–	–	–	–
COc1ccc(-c2nc3scc(CCNS(=O)(=O)c4ccccc4F)n3n2)cc1	–	–	·	·	22.4µM
COc1ccc(-c2c3c(=O)n(C)c(=O)n(C)c3c3c(-c4cccc(C)c4)nc4ccccc4n23)cc1	–	–	·	·	15.8µM
Cc1ccc(-c2nnn3c2nc(Cl)c2ccccc23)cc1	–	–	–	–	–
CC(C)(C)OC(=O)NCCCC[C@H](NC(=O)c1nc[nH]c1C(=O)NC(c1ccccc1)c1ccccc1)C(=O)OC(C)(C)C	15.8µM	–	–	–	–
CN1C(=O)c2cc(NC(=O)Cc3cccs3)ccc2OC[C@@H]2O[C@@H](CC(=O)N[C@H]3CCN(Cc4ccccc4)C3)CC[C@@H]21	–	·	·	·	·
O=C(/C=C/c1ccccc1)Nc1cccnc1Cl	–	–	–	–	7.94µM
CCCCCCCCN1C(=O)[C@H](CC(=O)NCCCOC)C[C@@]2(C(=O)OCC)CCCC=C12	12.6µM	–	·	–	–
CC(=O)Nc1ccc(Nc2nc3ccccc3nc2NS(=O)(=O)c2ccccc2)cc1	?	–	–	–	20µM
COc1ccc(Nc2nc3ccccc3n3cnnc23)cc1Cl	–	–	–	–	–
O=C(NC1CC1)c1ccc(Cn2c(SCc3cccc(F)c3)nc3cccnc32)cc1	–	–	·	·	–
Cc1c(C(=S)Nc2ccccc2)cnn1-c1ccc([N+](=O)[O-])cc1	·	–	–	–	13µM
SMILES	FUS suppressor	Abeta rescue	Mito fusion act	aSyn yeast inh	TDP-43 yeast inh
O=[N+]([O-])c1cc([N+](=O)[O-])c2c(=Nc3ccccc3)n(-c3ccccc3)n(O)c2c1	–	–	–	–	13µM
Cc1ccc(NC(=O)Cn2cc(S(=O)(=O)Cc3ccc(F)cc3)c3ccccc32)cc1Cl	–	–	·	·	–
COC(=O)c1ccc(N/C(=N/S(=O)(=O)c2ccccc2)c2ccccc2)cc1	·	–	–	–	–
CCN(Cc1ccccc1)C(=O)c1ccc(C(=O)N(CC)Cc2ccccc2)cc1	–	–	–	–	–
O=C(CSc1nnc(-c2cc3ccccc3cc2O)n1Cc1ccco1)N1CCc2ccccc2C1	16µM	–	?	–	–
NS(=O)(=O)c1cccc(C(=O)NC2CCSc3ccccc32)c1 (stereo not drawn)	–	–	–	–	–
CCN(Cc1ccccc1)C(=O)c1cc(-c2ccccc2)n[nH]1	–	–	·	·	18µM
COC(=O)CSC1=NS(=O)(=O)c2ccccc21	·	–	–	?	?
COc1cc(OC)cc(C(=O)NNc2nc3cc4c(cc3s2)OCO4)c1	–	–	–	–	10µM
Cc1cccc(CSc2nc3c(c(-c4cccs4)c2C#N)CN(C)CC3)c1	–	–	–	–	–
CC1CCCC(NC(=O)c2cccc(S(=O)(=O)NCc3ccccc3)c2)C1C (stereo not drawn)	–	–	–	–	35.5µM
CN=c1scc(-c2cccs2)n1/N=C/c1ccc(O)c(O)c1O	31.6µM	–	–	–	–[0.397 µM]
COCCCNc1ccn2nc(-c3ccccc3)cc2n1	–	?	·	?	?
COc1ccc(-c2ccc(C(=O)N3CCOCC3)c3occc23)c(C)c1	–	–	·	?	10µM
O=C(C[n+]1c2ccccc2cc2ccccc21)c1ccc(F)cc1	·	·	·	–	·
Cc1ccc(-c2nc(N)sc2-c2ccccc2)cc1C	·	–	–	–	15.8µM
CCc1ccc(OCC(=O)NNC(=S)NC(=O)C2CCCCC2)c(Br)c1	–	7.9µM	–	7.1µM	18µM
Cc1cc(C)c(S(=O)(=O)N2CCN(C(=O)c3ccc4c(c3)OCO4)CC2)c(C)c1	–	–	–	–	16µM
CCCCOC(=O)c1ccc(Nc2ncnc3nc[nH]c23)cc1	–	–	–	–	–
O=C(Nc1ccc(N2CCN(C(=O)c3cccs3)CC2)cc1)c1ccc(Br)o1	–	–	?	–	25µM
COc1ccc(-c2nc3c(=O)n(C)c(=O)nc-3n(C)n2)cc1	·	·	·	–	·
Cc1cccc(NC(=O)C2C(c3ccccc3)C2(Cl)Cl)c1 (stereo not drawn)	–	–	?	–	22µM
Oc1cccc(/C=C/c2ccc3cccc(O)c3n2)c1	–	?	–	?	13µM
COCCNc1nc2cc(-c3ccccc3OC)sc2c(=O)n1C	–	–	·	–	14µM
CCOC(=O)Nc1cccnc1Sc1ccc(Cl)cc1	–	–	·	–	–
SMILES	FUS suppressor	Abeta rescue	Mito fusion act	aSyn yeast inh	TDP-43 yeast inh
Cc1ccc(NC(=O)CC(=O)Nc2ccc(C)cc2C)c(C)c1	–	–	–	–	–
N#Cc1c2n(c3c(=O)n(Cc4ccc(Cl)cc4)cnc13)CCCCC2	–	–[9.22 µM]	–	–	20µM
Cc1nn2c(C)c(C(=O)NCCc3ccccc3)cnc2c1-c1ccccc1	–	–	·	·	17.8µM
CCOC(=O)c1c(C)n(C)c2ccc(OCC(O)Cn3nc(C)c(Br)c3C)cc12 (stereo not drawn)	?	–	?	–	16µM
O=C(Nc1cccs1)Nc1ccccc1Cl	–	–	–	–	–
CC(C)(C)C(=O)Nc1ccc(C(=O)N/N=C/c2ccccc2OC(=O)c2ccc(Cl)cc2)cc1	22.4µM	–	–	–	–
CC(C)[C@@H]1CC[C@@H](C)c2c(-c3ccccc3)n[nH]c21	–	–	–	?	11.2µM
